Data as given in PubChem BioAssay (NCATS).
Inconclusive results are not listed. A number with no mark means an inactive call. Calls of active or inactive are those of the source. Calls come from the whole dose curve; as a rule, active = well fitted inhibition curve with a large enough effect; inconclusive = small, poorly fitted or top-dose-only effect; inactive = flat fitted curve, though single readings scatter.

Molecular target: Phospholipid hydroperoxide glutathione peroxidase GPX4 (Homo sapiens) (UniProt P36969)
Sequence (P36969 whole entry, looked up): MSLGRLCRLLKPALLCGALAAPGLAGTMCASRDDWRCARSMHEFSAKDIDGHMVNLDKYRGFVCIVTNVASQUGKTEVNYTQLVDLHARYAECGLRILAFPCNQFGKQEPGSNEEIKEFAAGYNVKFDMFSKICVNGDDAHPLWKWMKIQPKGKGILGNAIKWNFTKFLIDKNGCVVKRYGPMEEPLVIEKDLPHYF
Experiment: Primary qHTS Assay for Inhibitors of Recombinant Selenoprotein Glutathione Peroxidase 4 (GPX4) (AID 1845192); note: nearly all actives have a fitted effect of over 65% in size
Settings: recombinant GPX4, GR-coupled NADPH fluorescence, 15 min; series mostly up to 50 µM; activity change, negative = inhibition: at the top concentration
In short: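 qHTS, GR-coupled: GPX4 200 nM + cpd 30 min RT → GSH 1 mM, NADPH 0.5 mM, GR 100 nM → CHP 0.5 mM start; fluor 340/450 at t0 and t15 min; no-enzyme wells as control.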
% is set by controls: 0 for no effect and ±100 for the full control effect.

Compound	activity change, negative = inhibition	outcome	Potency
N#C/C(=C/c1ccc(O)c(O)c1)C(N)=S	-19.6%		
COC1C(O)C(OC2CCC3(C=O)C(CCC4C3CCC3(C)C(C5=CC(=O)OC5)CCC43O)C2)OC(C)C1OC1OC(CO)C(O)C(O)C1O (centres undefined)	3.61% [at 15.3 µM]		
COC1CC(OC2CCC3(C)C(CCC4C3CCC3(C)C(C5=CC(=O)OC5)C(OC(C)=O)CC43O)C2)OC(C)C1OC1OC(CO)C(O)C(O)C1O (centres undefined)	1.67% [at 15.3 µM]		
C=CC(C)(C)c1[nH]c2cccc3c2c1C[C@@H]1[C@@H]3[C@@H](OC(C)=O)[C@H](C)CN1C	4.18% [at 27.8 µM]		
C[C@@]12C[C@@H](c3ccoc3)OC(=O)C1CC[C@]1(C)[C@H]2[C@H]2C=C[C@]1(O)C(=O)O2 (some centres undefined)		inactive [at 27.8 µM]	
C/C=C(\C)C(=O)OC1CC2C(C)(C)OC(=O)CC(OC(C)=O)C2(C)C2CC(OC(=O)C(C)C)C3(C)C(c4ccoc4)CC4OC43C12C (centres undefined)	-20.1% [at 15.3 µM]		
CC(=O)c1c(O)c(C)c(O)c(Cc2c(O)c3c(c(C(=O)/C=C/c4ccccc4)c2O)OC(C)(C)C=C3)c1O	-28.4%		
Cc1cc(C(=O)CN2CCCC2)c(C)n1-c1ccc(F)cc1			inactive
COc1cc(CCNCc2ccccc2O)c(OC)cc1C#N	1.25%		
